The panel holds about 79,000 compounds, 15% with a hit somewhere; the sample as a whole holds those more often. Active and inactive are the calls of the source. Rule as the data show it: active = growth inhibition above about 70%; inactive = the rest.
Assays:
[1] = NCI Yeast Anticancer Drug Screen. Data for the rad52 strain (AID 147);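 also: 0% = growth of vehicle-treated control cultures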; details: S. cerevisiae rad52 mutant growth inhibition, active compounds read high
Method in brief: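 Yeast strain carrying a DNA damage repair alteration was exposed to test compounds. Growth inhibition was measured relative to vehicle-treated controls.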

[2] = NCI Yeast Anticancer Drug Screen. Data for the wt1 strain (AID 149);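 also: 0% = growth of vehicle-treated wt1 cultures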; details: S. cerevisiae wt1 strain (SPY 50644) growth inhibition, active compounds read high
Method in brief: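 Measured: growth of wt1 yeast under compound versus vehicle treatment, reported as inhibition.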

[3] = NCI Yeast Anticancer Drug Screen. Data for the rad50EPP+ strain (AID 151);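 also: 0% = growth of vehicle-treated control cultures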; details: S. cerevisiae rad50 mutant strain, active compounds read high
Method in brief: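 Yeast strain carrying rad50 alteration (rad50EPP+) exposed to compounds; growth inhibition measured relative to vehicle-treated controls.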

[4] = NCI Yeast Anticancer Drug Screen. Data for the mgt1 strain (AID 153); details: S. cerevisiae mgt1 mutant growth inhibition, active compounds read high
Method in brief: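 Yeast mgt1 strain (DNA repair/cell-cycle alteration panel) exposed to compounds; growth inhibition measured relative to vehicle-treated controls.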

[5] = NCI Yeast Anticancer Drug Screen. Data for the rad50 strain (AID 155);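 also: 0% = growth of vehicle-only cultures of the same strain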; details: S. cerevisiae rad50 strain growth inhibition, active compounds read high
Method in brief: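 Growth of the mutant yeast was measured after compound exposure and referenced to vehicle-treated cultures.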

[6] = NCI Yeast Anticancer Drug Screen. Data for the mec2-1 strain (AID 157); details: S. cerevisiae mec2-1 strain, active compounds read high
Method in brief: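 mec2-1 yeast strain, carrying an alteration in DNA damage repair or cell cycle control, was exposed to compounds; growth inhibition was measured relative to vehicle-treated controls.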

[7] = NCI Yeast Anticancer Drug Screen. Data for the rad14 strain (AID 159);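 also: 0% = growth of vehicle-treated control cultures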; details: S. cerevisiae rad14 strain growth inhibition, active compounds read high
Method in brief: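 Here, inhibition of yeast growth was measured after compound exposure, using a strain with a genetic defect in DNA damage repair and vehicle-treated cultures as the reference.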

[8] = NCI Yeast Anticancer Drug Screen. Data for the sgs1 mgt1 strain (AID 161);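 also: 0% = growth of cultures given vehicle only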; details: S. cerevisiae sgs1 mgt1 strain, active compounds read high
Method in brief: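 Percent growth inhibition was derived by comparing compound-exposed mutant yeast with vehicle-exposed cultures. The strain carries alterations in DNA damage repair.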

[9] = NCI Yeast Anticancer Drug Screen. Data for the CLN2oe strain (AID 163);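 also: 0% = growth of vehicle-only control cultures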; details: S. cerevisiae CLN2oe strain, active compounds read high
Method in brief: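 Yeast cells carrying a defined cell-cycle control alteration were exposed to test compounds. Growth inhibition was scored against vehicle-treated control cultures.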

[10] = NCI Yeast Anticancer Drug Screen. Data for the cln2 rad14 strain (AID 165);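 also: 0% = growth equal to vehicle treated cultures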; details: S. cerevisiae cln2 rad14 strain, active compounds read high
Method in brief: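 Yeast carrying cln2 and rad14 alterations (cell cycle control and DNA damage repair) were exposed to compounds. Growth inhibition was measured against vehicle-treated controls.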

[11] = NCI Yeast Anticancer Drug Screen. Data for the bub3 strain (AID 167); details: S. cerevisiae bub3 mutant strain, active compounds read high
Method in brief: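 Whole-cell yeast assay. The mutant strain was incubated with compounds, and growth inhibition was determined by comparison with vehicle-treated cells.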

[12] = NCI Yeast Anticancer Drug Screen. Data for the wt2 strain (AID 169);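 also: 0% = growth of vehicle-treated yeast cultures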; details: S. cerevisiae wt2 strain growth inhibition, active compounds read high
Method in brief: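 Yeast cells were exposed to test compounds, and growth inhibition was measured relative to vehicle-treated controls.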

[13] = NCI Yeast Anticancer Drug Screen. Data for the mlh1 strain (AID 171);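 also: 0% = growth of vehicle-treated control cultures of the same strain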; details: S. cerevisiae mlh1 strain growth inhibition, active compounds read high
Method in brief: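 Yeast carrying a defined genetic alteration in DNA damage repair or cell cycle control were exposed to test compounds. Growth inhibition was measured relative to vehicle-treated controls.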

[14] = NCI Yeast Anticancer Drug Screen. Data for the sgs1 strain (AID 173);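 also: 0% = growth of vehicle-only control cultures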; details: S. cerevisiae sgs1 mutant, active compounds read high
Method in brief: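 Yeast mutant strains carrying defined defects in DNA damage repair or cell cycle control were exposed to test compounds. Growth inhibition was scored against vehicle-treated controls.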

[15] = NCI Yeast Anticancer Drug Screen. Data for the rad18 strain (AID 177); details: S. cerevisiae rad18 mutant growth inhibition, active compounds read high
Method in brief: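 Yeast carrying a defined DNA damage repair alteration were exposed to compounds. Growth inhibition was expressed relative to vehicle-treated controls.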

[16] = at 5.0 µM (retest, dose inferred, filed as 0.5)
[17] = at 50.0 µM (retest, dose inferred, filed as 5.0)

Measured: growth inhibition

CC(C)/C(Cl)=N\OC(=O)Nc1ccc(F)cc1
active: [1]; at 100.0 µM 78% | [3]; at 100.0 µM 98% | [4]; at 33.0 µM 78% | [4]; at 100.0 µM 99% | [5]; at 100.0 µM 81% | [6]; at 100.0 µM 95% | [8]; [17] 86% | [8]; at 50.0 µM 88.7% | [11]; [17] 83% | [11]; at 50.0 µM 73.8% | [11]; at 100.0 µM 99% | [12]; at 33.0 µM 86% | [12]; at 100.0 µM 99% | [13]; at 100.0 µM 98% | [14]; at 33.0 µM 89% | [14]; at 100.0 µM 99%
inactive: [1]; at 1.2 µM 3% | [1]; at 3.7 µM 6% | [1]; at 11.0 µM 11% | [1]; at 33.0 µM 20% | [2]; at 1.2 µM 2% | [2]; at 3.7 µM -1% | [2]; at 11.0 µM -3% | [2]; at 33.0 µM -5% | [2]; at 100.0 µM -3% | [3]; at 1.2 µM 1% | [3]; at 3.7 µM 11% | [3]; at 11.0 µM 24% | [3]; at 33.0 µM 57% | [4]; at 1.2 µM 3% | [4]; at 3.7 µM 0% | [4]; at 11.0 µM 6% | [5]; at 1.2 µM 5% | [5]; at 3.7 µM 10% | [5]; [16] 24% | [5]; at 11.0 µM 12% | [5]; at 33.0 µM 23% | [5]; [17] 48% | [5]; at 50.0 µM 10.7% | [6]; at 1.2 µM 6% | [6]; at 3.7 µM 10% | [6]; [16] 35% | [6]; at 11.0 µM 13% | [6]; at 33.0 µM 23% | [6]; [17] 63% | [6]; at 50.0 µM 34% | [7]; at 1.2 µM 4% | [7]; at 3.7 µM 8% | [7]; at 11.0 µM 11% | [7]; at 33.0 µM 13% | [7]; at 100.0 µM 69% | [8]; [16] 26% | [9]; at 1.2 µM 12% | [9]; at 3.7 µM 16% | [9]; at 11.0 µM 15% | [9]; at 33.0 µM 14% | [9]; at 100.0 µM 15% | [10]; [16] 27% | [10]; [17] 29% | [10]; at 50.0 µM 38.8% | [11]; at 1.2 µM 13% | [11]; at 3.7 µM 22% | [11]; [16] 52% | [11]; at 11.0 µM 32% | [11]; at 33.0 µM 45% | [12]; at 1.2 µM -1% | [12]; at 3.7 µM -2% | [12]; at 11.0 µM 3% | [13]; at 1.2 µM 1% | [13]; at 3.7 µM 2% | [13]; at 11.0 µM 6% | [13]; at 33.0 µM 62% | [14]; at 1.2 µM -1% | [14]; at 3.7 µM -2% | [14]; at 11.0 µM 13% | [15]; at 1.2 µM -1% | [15]; at 3.7 µM 0% | [15]; at 11.0 µM 2% | [15]; at 33.0 µM 5% | [15]; at 100.0 µM 56%
